RORg inh: qHTS for inhibitors of ROR gamma transcriptional activity; Potency, µM (highest dose often 53.6 µM), inactives show at the highest dose activity change, negative = inhibition, most hits filed as inhibitors; Nuclear receptor ROR-gamma (Mus musculus), P51450; hit rate 5.4% among 310,000; Drosophila S2 Gal4-RORgamma UAS-luciferase reporter, 20 h; note: nearly all actives have a fitted effect of over 60% in size
Target sequence (P51450 whole entry, looked up, the tested form may be a part): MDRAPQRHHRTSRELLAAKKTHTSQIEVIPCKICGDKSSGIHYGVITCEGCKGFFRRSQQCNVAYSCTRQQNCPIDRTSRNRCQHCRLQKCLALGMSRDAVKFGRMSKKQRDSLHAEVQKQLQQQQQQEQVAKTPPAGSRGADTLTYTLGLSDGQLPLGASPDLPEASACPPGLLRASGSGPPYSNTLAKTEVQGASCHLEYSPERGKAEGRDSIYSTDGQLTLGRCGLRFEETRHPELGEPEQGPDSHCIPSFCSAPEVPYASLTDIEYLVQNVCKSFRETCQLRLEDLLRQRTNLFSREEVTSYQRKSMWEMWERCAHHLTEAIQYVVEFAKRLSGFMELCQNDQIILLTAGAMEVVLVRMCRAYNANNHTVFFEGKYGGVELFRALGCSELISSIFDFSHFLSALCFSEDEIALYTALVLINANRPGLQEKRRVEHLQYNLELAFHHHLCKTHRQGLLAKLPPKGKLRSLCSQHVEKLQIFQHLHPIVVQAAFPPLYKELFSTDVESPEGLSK
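Drosophila Schneider cells stably carrying a metallothionein-driven Gal4 DBD–ROR gamma fusion and a UAS-Photinus luciferase reporter were exposed to compound for 1 hr, then induced with copper sulfate (700 uM final) for 20 hr at ambient temperature before luminescence reading.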
12-LOX inh: Primary qHTS assay for inhibitors of human arachidonate 12S-lipoxygenase (ALOX12): Round 2 | purified 12hLO, xylenol orange hydroperoxide absorbance | Potency, µM (doses to about 108 µM), without a hit: at the highest dose activity change, negative = inhibition, hits mostly inhibitors | hit rate 1.1% among 580,000
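Purified human 12hLO at 150 nM in 25 mM Hepes, 0.01% Triton X-100, pH 7.0, preincubated 15 min at room temperature with compound. Reaction started with 40 uM arachidonic acid, 30 min at room temperature. Hydroperoxide measured by Fe-xylenol orange, 573/405 nm absorbance ratio.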
VP16 counter: VP16 counterscreen qHTS for inhibitors of ROR gamma transcriptional activity; Drosophila S2 Gal4-VP16 UAS-luciferase, luminescence, 20 h; Potency, µM (titrated, usually from 53.6 µM), without a hit: at the highest dose activity, negative = inhibition, actives largely listed as inhibitors; AID 2546, 2010; hit rate 3.5% among 310,000;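 note: Gal4-VP16 expression switched on by copper sulfate through the metallothionein promoter; nearly all actives have a fitted effect of over 50% in size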
DT40 TDP1 CPT: qHTS for Inhibitors of human tyrosyl-DNA phosphodiesterase 1 (TDP1): qHTS in cells in presence of CPT | chicken DT40 Tdp1-/-;hTDP1 cells + 20 nM CPT, ATP luminescence, 48 h | hit rate 12% among 420,000 | Potency, µM (titrated, usually from 46.2 µM), for the others: at the top dose activity change, negative = growth inhibition, actives largely listed as inhibitors; note: nearly all actives have a fitted effect of over 55% in size
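Cell growth measured by CellTiter-Glo luminescence after a minimum 48 h, 37 C compound exposure with 20 nM CPT in Tdp1-knockout DT40 cells stably expressing hTDP1, seeded 400/well; qHTS titration format.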
ELG1 repair inh: qHTS screen for small molecules that inhibit ELG1-dependent DNA repair in human embryonic kidney (HEK293T) cells expressing luciferase-tagged ELG1. HEK293T ELG1-luciferase reporter, luminescence, 16 h; DNA damage induced by 5-fluorouridine. Potency, µM (highest dose often 46.1 µM), for inactives: at the highest dose activity change, negative = inhibition, usual class: inhibitors. hit rate 2.3% among 330,000; note: nearly all actives have a fitted effect of over 55% in size
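Quantitative HTS, concentration-response format. 2,000 cells/well co-treated with 5-fluorouridine and compound, 16 hr in 5% CO2 at 37 °C; ONE-Glo luminescence read after 30 min.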
DT40 TDP1 no CPT: qHTS for Inhibitors of human tyrosyl-DNA phosphodiesterase 1 (TDP1): qHTS in cells in absence of CPT | hit rate 15% among 420,000 | DT40 Tdp1-/- hTDP1 cells, no CPT, ATP luminescence, 48 h | Potency, µM (highest dose often 46.2 µM), without a hit: at the highest dose activity change, negative = growth inhibition, usual class: inhibitors; note: nearly all actives have a fitted effect of over 55% in size
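Stably hTDP1-transfected Tdp1-null chicken DT40 cells were treated with library compounds minus camptothecin and grown for at least 48 hr at 37 °C, after which cellular ATP was quantified by luminescence.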
An asterisk follows results filed as active; u = inconclusive; x = no result shown; [ ] = another dose, or the depositor's remark. A selection: hits, their analogues and other compounds. The true share with any hit is near 15%. Calls come from the whole dose curve; as a rule, active = well fitted curve in the direction sought with a large enough effect; inconclusive = small, poorly fitted or top-dose-only effect, or another doubt; inactive = no such curve, though single readings can be large; an effect the other way counts as inactive or inconclusive. % is set by controls: 0 for no effect and ±100 for the full control effect; potency is the fitted concentration of half-maximal effect.

SMILES | RORg inh | 12-LOX inh | VP16 counter | DT40 TDP1 CPT | ELG1 repair inh | DT40 TDP1 no CPT
O=c1c2ccccc2nc(SCc2cccc(F)c2)n1-c1cccc(S(=O)(=O)N2CCCC2)c1 | 29% | -11% | -8% | 12µM* | -27% | 18µM*
O=C(c1ccncc1)N1CCC2(CC1)CN(c1ncccn1)CC2CO (centres undefined) | x | 21% | x | x | x | x
O=C1NCCCCCN(C(=O)c2ccc3ccccc3n2)[C@H]2CCC[C@@H]12 | x | 16% | x | x | x | x
C=CC(C1=CC(=O)C=CC1=O)c1ccccc1 (centres undefined) | -22% | x | 21% | u | x | u
COC(=O)[C@@]12CCCCN1[C@H](c1ccc(-c3ccc(C(C)=O)cc3)cc1)[C@H]1C(=O)N(C)C(=O)[C@H]12 | x | -4% | x | 12µM* | u | 15µM*
CC(=O)Oc1ccccc1C1=NN(C(=O)/C=C/c2ccccc2)C(c2ccccc2)C1 (centres undefined) | -27% | -4% | -12% | u | -15% | 18µM*
COc1cccc(NC(=S)NCc2ccc3c(c2)cc(C)n3C)c1 | 4.5µM* | u | u | -20% | -20% | 16µM*
CCCOc1ccc(F)cc1-c1cc(C(=O)NCc2cccc(Cl)c2)[nH]n1 | x | -35% | x | 23µM* | x | u
CCc1cccc(NC(=O)c2cc3c(=O)[nH]c4ccccc4c3n2C)c1 | x | -20% | x | u | x | 18µM*
CCOC(=O)c1ccccc1NC(=O)CN1CCCN(Cc2cc(C)ccc2C)S1(=O)=O | x | -2% | x | 21µM* | x | 21µM*
COC(=O)C1=C(C)NC(=O)NC1c1ccccc1OC (centres undefined) | x | 19% | x | x | x | x
CN(C)[C@@H]1CC[C@@]23CCCN2C(=O)CCC[C@H]3[C@H]1Cc1ccccc1 | x | -5% | x | x | x | x
CCOC(=O)c1c(CN(C)C)n(C)c2c(O)c(N=NC(N)=O)c3ccc(Br)cc3c12 | -5% | u | -5% | u | -14% | 15µM*
C=CCCN([C@@H](C)C(=O)OC)S(=O)(=O)c1ccccc1Br | -27% | 7% | -8% | -20% | -1% | u
COc1ccc(-c2c(C(=O)c3ccc(Br)cc3)[nH]c(N)c2C(=O)NCCc2c[nH]c3ccccc23)cc1OC | x | -2% | x | x | x | x
CN(CCc1ccccc1)C(=O)c1ccc(NC(=O)Cc2cccc(NC(=O)C3CCN(C(=O)CCc4ccccc4)CC3)c2)cc1 | x | 7% | x | u | x | u
CCOc1ccc(NC(=S)Nc2ccccc2C2(C)CC2)cc1 | 7.9µM* | u | u | u | u | 8.2µM*
CCOc1ccc(-c2csc(Cn3c(CN4CCN(C)CC4)nc4ccccc4c3=O)n2)cc1 | u | u | -20% | 7.3µM* | 21µM* | 8.2µM*
Cc1nc(SCC(=O)c2cc3ccccc3oc2=O)c(C#N)c(-c2cccs2)c1C(=O)Nc1ccccc1 | -10% | 3% | 8% | 21µM* | u | u
CC1(C(=O)NS(=O)(=O)C2CC2)CCN(C(=O)c2ccccc2C(F)(F)F)C1 (centres undefined) | x | -7% | x | -20% | x | -1%
O=C(Nc1ccccc1)c1ccc(COc2ccccc2)cc1 | -1% | -4% | -2% | -30% | u | 0%
Cc1ccc(Sc2cc(C)nc(-c3ccccn3)n2)cc1 | 0.35µM* | 62% | 3.2µM* | 6.5µM* | u | 10µM*
C=CCOC(=O)C1=C[C@H](c2csc3ccccc23)C[C@H](OCc2ccc(CO)cc2)O1 | x | -28% | x | u | x | 21µM*
CN(CC(=O)NC(=O)NC1CCCCC1)Cc1ccc2ccccc2c1 | x | 11% | x | x | x | x
Cc1cccc(-n2c(SCc3nc4ccccc4o3)nnc2N2CCOCC2)c1 | x | 27% | x | x | x | x
SMILES | RORg inh | 12-LOX inh | VP16 counter | DT40 TDP1 CPT | ELG1 repair inh | DT40 TDP1 no CPT
Cc1sc2ccccc2[n+]1Cc1ccccc1 | x | x | x | 0.79µM* | x | 1.1µM*
CN(C(=O)CC1C(=O)NCCN1Cc1cccc(F)c1F)C1CCOCC1 (centres undefined) | -4% | 7.1µM* | -10% | -6% | -1% | 0%
CC(C)CC(NC(=O)C1CCCCC1)C(=O)NCCc1ccccc1 (centres undefined) | x | -60% | x | x | x | x
O=C(NC1CCCCC1)C1CN(C(=O)c2ccc(C(F)(F)F)cc2)CC12CCOCC2 (centres undefined) | x | 9% | x | x | x | x
COc1ccc(N2CCN(C(=O)c3cccc(Br)c3)CC2)c([N+](=O)[O-])c1 | 28% | 0% | -22% | 23µM* | -14% | 16µM*
Cc1cc(NC(=O)CN(C)CCOc2ccccc2)ccc1Br | 6% | -23% | 2% | 18µM* | -5% | 18µM*
Cc1cc(N2CCN(C)CC2)nc2ccc(NC(=O)Nc3ccccc3Br)cc12 | x | u | x | 21µM* | x | 15µM*
CSc1ccccc1NC(=O)c1cc(F)cc(F)c1 | x | -1% | x | x | x | x
COc1cc(OC)c(NC(=O)NCCn2c(C(F)(F)F)nc3ccccc32)cc1Cl | x | 7% | x | x | x | x
CNC(=O)[C@H]1C[C@H](Oc2ccccc2)CN1C(=O)Nc1cccc(F)c1 | x | 4% | x | x | x | x
O=[N+]([O-])c1ccc(C2=Nn3c(Cn4nnc5ccccc54)nnc3SC2)cc1 | 44% | -14% | 4% | 21µM* | u | 16µM*
CC1=C(C(=O)OC(C)C)C(c2cccs2)C(C(=O)OC(C)C)=C(C)N1 | 17% | 2% | -27% | u | -30% | 12µM*
CCCn1cc(S(=O)(=O)c2ccc(OC)cc2)c(=O)c2cc(F)c(N3CCCC(C)C3)cc21 (centres undefined) | x | -7% | x | u | x | 18µM*
CSc1ccc(NC(=O)c2ccc3c(c2)NC(=O)CS3)cc1 | x | -6% | x | x | x | x
CCOC(=O)c1cc(C2(O)CCOC(C)(C)C2)on1 (centres undefined) | x | -10% | x | x | x | x
C/C=C(\C)C(=O)NCCN1C2=NC[C@H](C(C)C)N2C[C@@H]1Cc1ccc(OC)cc1 | 1% | 15% | -3% | u | 5% | -24%
